{"source": "PubChem BioAssay AID540308", "about": "(The Scripps Research Institute Molecular Screening Center, 2011)", "note": "About 3,500 (0.97%) of roughly 360,000 compounds were called active.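 Rule for the calls: active = activation above a per-plate cutoff, the mean activation of sample wells on that plate plus 3 SD (cut at about 8% in these data); inactive = the rest.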 The entries come from a sample that favours actives as a whole.", "data": [{"biological_target": "Melanocortin receptor 4 (Homo sapiens) (UniProt P32245)", "sequence (P32245 whole entry, looked up)": "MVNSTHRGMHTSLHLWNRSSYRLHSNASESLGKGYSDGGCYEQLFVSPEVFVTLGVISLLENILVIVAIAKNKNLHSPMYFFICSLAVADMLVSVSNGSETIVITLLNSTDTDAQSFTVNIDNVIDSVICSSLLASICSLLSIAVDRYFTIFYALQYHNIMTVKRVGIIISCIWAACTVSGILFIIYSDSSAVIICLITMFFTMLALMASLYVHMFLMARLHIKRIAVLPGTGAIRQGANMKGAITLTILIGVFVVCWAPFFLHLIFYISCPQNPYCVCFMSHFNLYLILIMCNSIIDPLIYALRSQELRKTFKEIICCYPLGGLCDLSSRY", "assay": "MC4R agonists recruiting beta-arrestin, primary screen, cell-based, luminescence, agonist arm of biased-ligand search (AID 540308)", "details": "U2OS MC4R beta-arrestin complementation, at 8.9 µM, active compounds read high, percent of melanotan II response, DMSO zero", "values": [{"smiles": "OC[C@@H]1CN(Cc2ccc(-c3ccccc3)cc2)C[C@H](n2cnc3c(NC4CCCC4)ncnc32)O1", "activation": "5.7% (inactive)"}, {"smiles": "CCc1cccc(NC(=S)N(CCN(C)C)C2CCN(C(C)C)CC2)c1", "activation": "-0.19% (inactive)"}, {"smiles": "O=C(Nc1ccccc1)c1ccccc1Br", "activation": "0.3% (inactive)"}, {"smiles": "Cc1ccc(S(=O)(=O)N/N=C\\c2cc3c(cc2[N+](=O)[O-])OCO3)cc1", "activation": "-2.43% (inactive)"}, {"smiles": "COc1cc(NC(=O)c2[nH]cnc2C(N)=O)cc(C(=O)Nc2cccc(C(F)(F)F)c2)c1", "activation": "1.84% (inactive)"}, {"smiles": "CC(C)c1ccc2c(c1)c(SC(C)(C)C)c(CC(C)(C)C(=O)O)n2Cc1ccc(Cl)cc1", "activation": "15.9% (active)"}, {"smiles": "Cn1c(=O)c2cc(NC(=O)NCCc3cccs3)ccc2n1Cc1cccc(C(F)(F)F)c1", "activation": "-0.26% (inactive)"}, {"smiles": "Cc1cccc(NC(=S)Nc2ccc(Cl)c(Cl)c2)c1", "activation": "8.62% (active)"}, {"smiles": "CCCCNc1c(-c2ccc(OC)c(Sc3ccc(OC)cc3)c2)nc2ccc(Cl)cn12", "activation": "-1.91% (inactive)"}, {"smiles": "COc1ccc(Cn2c(C)c(C)c(C#N)c2NC(=O)Nc2ccc(F)cc2)cc1", "activation": "9.65% (active)"}, {"smiles": "CC(=O)Nc1cnc(-c2ccc(O)cc2C)cn1", "activation": "-2.1% (inactive)"}, {"smiles": "Brc1ccc(-c2csc(N/N=C/c3cccnc3)n2)cc1", "activation": "11.6% (active)"}, {"smiles": "COC(=O)c1cc(S(=O)(=O)N2CCN(c3cc(C)ccc3C)CC2)c[nH]1", "activation": "9.07% (active)"}, {"smiles": "O=C(COC(=O)c1ccccc1Cl)NC1CCCCCCC1", "activation": "-2.78% (inactive)"}, {"smiles": "O=[N+]([O-])c1cccc(C=NN=Cc2ccccc2O)c1", "activation": "9.24% (active)"}, {"smiles": "O=C(NCCN1CCOCC1)c1ccccc1N1C(=O)[C@@H]2Cc3c([nH]c4ccccc34)C(c3cccc(Cl)c3)N2C1=O", "note": "(stereo partly drawn)", "activation": "-1.7% (inactive)"}, {"smiles": "COc1ccc(CC(=O)Nc2cc(S(=O)(=O)N3CCCCC3)ccc2N2CCN(C)CC2)cc1", "activation": "-2.51% (inactive)"}, {"smiles": "Cc1ccc(-c2csc(SCC(=O)Nc3cc(C)on3)n2)cc1", "activation": "12.5% (active)"}, {"smiles": "COc1ccccc1N1CCN(C(=O)c2cn(-c3ccccc3)nc2-c2cccnc2)CC1", "activation": "0.24% (inactive)"}, {"smiles": "C=CCC(NC(=O)Cc1ccccc1)C(=O)NCCC", "note": "(stereo not drawn)", "activation": "-0.94% (inactive)"}, {"smiles": "COc1ccccc1CNC(=O)c1cc(-c2cc(Cl)ccc2C)n[nH]1", "activation": "-0.81% (inactive)"}, {"smiles": "Fc1ccccc1/C=N/Nc1cc(N2CCCCC2)ncn1", "activation": "12.1% (active)"}, {"smiles": "COc1ccc(-n2nnc3c(=O)n(CC(=O)OCc4ccccc4)cnc32)cc1", "activation": "1.74% (inactive)"}, {"smiles": "O=C(NCCCN1CCOCC1)c1cc(-c2cccc(O)c2)on1", "activation": "-2.51% (inactive)"}, {"smiles": "CC1(C(=O)Nc2ccccc2Br)CCN1C(=O)CC1CC1", "note": "(stereo not drawn)", "activation": "1% (inactive)"}, {"smiles": "C/C(=N\\NC(=O)CSc1nc2ccccc2c(=O)n1-c1ccccc1C)c1cccs1", "activation": "-1.88% (inactive)"}, {"smiles": "Cc1cccc(CNC(=O)c2sc(=O)n(Cc3ccccc3C)c2C)c1", "activation": "0.16% (inactive)"}, {"smiles": "COC(=O)Cc1ccc(OC2(C)CCN(Cc3ccc4c(c3)OCCO4)C2)cc1", "note": "(stereo not drawn)", "activation": "-0.74% (inactive)"}, {"smiles": "COc1ccc(C(=O)n2nc(C)c(Br)c2C)cc1OC", "activation": "1.71% (inactive)"}, {"smiles": "O=C(Cn1nnc(-c2ccccc2)n1)N/N=C/c1ccc(-c2ccc(Cl)cc2)o1", "activation": "9.43% (active)"}, {"smiles": "CC1(C(=O)Nc2cccc3cccnc23)CCN1C(=O)CCC1CCCC1", "note": "(stereo not drawn)", "activation": "0.32% (inactive)"}, {"smiles": "CCc1nc2c(OCc3ccc(Cl)cc3Cl)cccn2c1N(C)C(=O)C(C)C", "activation": "-0.09% (inactive)"}, {"smiles": "Cc1ccc(NC(=O)COc2ccc(/C=C3/NC(=O)NC3=O)cc2)cc1", "activation": "-1.81% (inactive)"}, {"smiles": "COc1cc(CNc2ncnc3c2ncn3[C@H]2CN(Cc3cccs3)C[C@@H](CO)O2)cc(OC)c1OC", "activation": "1% (inactive)"}, {"smiles": "CN1CCC(CN)(N2CCN(c3ccccc3)CC2)CC1", "activation": "0.54% (inactive)"}, {"smiles": "CCOC(=O)N(C)c1c(CC)nc2c(OCc3ccccc3C(=O)OC)cccn12", "activation": "-1.73% (inactive)"}, {"smiles": "CCOC(=O)c1ccc(NC(=O)c2nc[nH]c2C(=O)NCc2ccccc2)cc1", "activation": "8.44% (active)"}, {"smiles": "Nc1cccc(-c2cncc(N3CCN(Cc4ccccn4)CC3)n2)c1", "activation": "-0.96% (inactive)"}, {"smiles": "CC1(Oc2cccc(F)c2)CCN(Cc2ccccc2OC(F)F)C1", "note": "(stereo not drawn)", "activation": "-1.66% (inactive)"}, {"smiles": "Cc1cc(C)cc(C(=O)OCC(=O)NCCNC(=O)COC(=O)c2cc(C)cc(C)c2)c1", "activation": "12% (active)"}, {"smiles": "CCOc1ccc(/C=C/C(=O)OCC(=O)c2ccccc2OC)cc1OC", "activation": "12.9% (active)"}, {"smiles": "CC(C)NC(=O)C1(C)CCCCCN1C(=O)c1ccc(-c2ccccc2)cc1", "note": "(stereo not drawn)", "activation": "-1.12% (inactive)"}, {"smiles": "CS(=O)(=O)N1CCCCC1c1cc(C(=O)NCc2ccccc2)no1", "note": "(stereo not drawn)", "activation": "0.31% (inactive)"}, {"smiles": "O=C(CSc1cccc2cccnc12)N/N=C/c1cccnc1", "activation": "-5.02% (inactive)"}, {"smiles": "CCc1nc2c(OCC(=O)C(C)(C)C)cccn2c1N(C)C(=O)c1ccccc1F", "activation": "-1.02% (inactive)"}, {"smiles": "COc1cc(NC(=O)c2cc(-c3ccc(F)cc3OC(C)C)n[nH]2)cc(OC)c1OC", "activation": "3.09% (inactive)"}, {"smiles": "CCCCN(C=O)c1c(CC)nc2c(OCCC3CCCCC3)cccn12", "activation": "-0.53% (inactive)"}, {"smiles": "CCC(=O)N1CCC(C)(C(=O)Nc2cc(OC)c(OC)c(OC)c2)C1", "note": "(stereo not drawn)", "activation": "-0.53% (inactive)"}, {"smiles": "O=C1N/C(=C/c2cccn2-c2ccccc2)C(=O)N1c1cccc(Cl)c1", "activation": "30.7% (active)"}, {"smiles": "Cc1ccccc1S(=O)(=O)NC(=O)C1(C)CCN1C(=O)Cc1ccc(Cl)cc1Cl", "note": "(stereo not drawn)", "activation": "-1.27% (inactive)"}, {"smiles": "CC(=O)NC(c1ccccc1)c1nc(-c2cccc(C(C)C)c2)cs1", "note": "(stereo not drawn)", "activation": "-1.73% (inactive)"}, {"smiles": "CC(O)(c1cccc(F)c1)c1nc(-c2ccc3c(c2)OCO3)cs1", "note": "(stereo not drawn)", "activation": "3.56% (inactive)"}, {"smiles": "COc1ccc(NC(=O)C2(C)Cc3c(-c4cccc(NC(C)=O)c4)ccnc3O2)cc1", "note": "(stereo not drawn)", "activation": "-0.48% (inactive)"}, {"smiles": "COC(=O)c1sccc1NC(=O)c1ccc(Cl)cc1", "activation": "3.1% (inactive)"}, {"smiles": "COc1cc(/C=C(/NC(=O)c2ccccc2)C(=O)Nc2cccc(O)c2)c([N+](=O)[O-])cc1OC", "activation": "0.1% (inactive)"}, {"smiles": "C/C(=N\\Nc1ccc(Cl)nn1)c1ccccc1O", "activation": "-0.38% (inactive)"}, {"smiles": "CCCC(=O)N1CCC1(C)C(=O)NS(=O)(=O)c1ccc(Cl)cc1", "note": "(stereo not drawn)", "activation": "-0.17% (inactive)"}, {"smiles": "CCCNC(=O)C1(C)CCN(Cc2csc(-c3ccc(Cl)cc3)n2)C1", "note": "(stereo not drawn)", "activation": "-0.8% (inactive)"}, {"smiles": "CCOC(=O)c1c(-c2ccc(C)cc2C)csc1NC(=O)CSc1nnnn1C", "activation": "14.8% (active)"}, {"smiles": "CC1(C(=O)NS(=O)(=O)c2ccccc2Cl)CCN1C(=O)c1cccc(F)c1", "note": "(stereo not drawn)", "activation": "-0.15% (inactive)"}, {"smiles": "CC1(C(=O)NS(=O)(=O)c2ccc(Cl)cc2)CCN1C(=O)CC1CCCC1", "note": "(stereo not drawn)", "activation": "1.72% (inactive)"}, {"smiles": "O=C(Nc1cccn(Cc2ccccc2Cl)c1=O)NC1CCCCC1", "activation": "-3.02% (inactive)"}, {"smiles": "O=C(NC(=S)Nc1ccc(S(=O)(=O)Nc2ncccn2)cc1)c1cccc(Br)c1", "activation": "-2.77% (inactive)"}, {"smiles": "CC1(C(=O)NS(=O)(=O)c2cccc(F)c2)CCN1C(=O)Cc1cc(F)ccc1F", "note": "(stereo not drawn)", "activation": "-0.76% (inactive)"}, {"smiles": "CCc1nc2ccc(C(=O)NC3CCN(Cc4ccccc4)CC3)cn2c1N(CC)CCOC", "activation": "4.51% (inactive)"}, {"smiles": "COc1cc(NC(=O)c2ccc3c(c2)OCO3)ccc1NC(=O)c1cccs1", "activation": "-0.83% (inactive)"}, {"smiles": "O=C(Nc1nnc(Cc2ccc(Cl)cc2)s1)c1ccncc1", "activation": "-0.7% (inactive)"}, {"smiles": "O=C(c1ccccc1Oc1ccccc1)N1CCN(c2ccc(F)cc2)CC1", "activation": "-0.88% (inactive)"}, {"smiles": "NC(Cc1ccccc1)c1csc(Nc2cc(Oc3ccccc3)ncn2)n1", "note": "(stereo not drawn)", "activation": "4.18% (inactive)"}, {"smiles": "N/C(=N\\OC(=O)Cc1ccccc1[N+](=O)[O-])c1ccc(Br)cc1", "activation": "-1.47% (inactive)"}, {"smiles": "O=C(NCc1ccco1)c1cccc(-c2ccc3nncn3c2)c1", "activation": "1.37% (inactive)"}, {"smiles": "COc1cccc(C(NC(C)=O)c2nc(-c3ccccc3OC)cs2)c1", "note": "(stereo not drawn)", "activation": "-0.26% (inactive)"}, {"smiles": "Cc1ccccc1N/N=C/c1ccc(N2CCOCC2)cc1", "activation": "-1.27% (inactive)"}, {"smiles": "COCCNc1ncnc2c1ncn2[C@H]1CN(Cc2ccc(OC)cc2)C[C@@H](CO)O1", "activation": "0% (inactive)"}, {"smiles": "COc1c(Cl)cc(C(=O)Nc2ccc(Cl)cn2)cc1Cl", "activation": "10.6% (active)"}, {"smiles": "COc1ccc(Sc2ccc(NC(=O)c3cccc(Cl)c3)cc2C#N)cc1", "activation": "-0.48% (inactive)"}, {"smiles": "COc1ccccc1Nc1ncnc2c1oc1ccccc12", "activation": "0.07% (inactive)"}, {"smiles": "CCOc1ccc(NC(=O)COc2ccc(C(=O)N3CCC(C(N)=O)CC3)cc2OC)cc1", "activation": "-1.74% (inactive)"}, {"smiles": "O=C(NCc1ccccc1Cl)c1csc([C@@H]2O[C@H](CO)[C@@H](O)[C@H]2O)n1", "activation": "-0.25% (inactive)"}, {"smiles": "COc1ccc(CC(N)c2csc(NC(=O)Cc3ccccc3)n2)cc1", "note": "(stereo not drawn)", "activation": "-0.85% (inactive)"}, {"smiles": "CC(=O)Oc1ccc(Cn2c(C)c(C(=O)NCc3ccc(C#N)cc3)sc2=O)cc1", "activation": "0.49% (inactive)"}, {"smiles": "COc1ccc(/C=C2/SC(=O)N(CCCCCC(=O)Nc3ccccc3C(=O)O)C2=S)cc1", "activation": "-0.47% (inactive)"}, {"smiles": "O=C(NCc1ccc(F)cc1)c1cc(C2CCCCN2C(=O)c2ccccn2)on1", "note": "(stereo not drawn)", "activation": "1.1% (inactive)"}, {"smiles": "CCc1ccc(CNC(=O)C2CCN(c3nnc(C)c4c(C)n(-c5ccc(C)cc5)nc34)CC2)cc1", "activation": "26.2% (active)"}, {"smiles": "Cc1ccc(O)c(NC(=S)NC(=O)COc2ccc(Br)cc2)c1", "activation": "19.5% (active)"}, {"smiles": "Cc1ccsc1/C=N/Nc1ccc(Cl)nn1", "activation": "12.3% (active)"}, {"smiles": "CCCNS(=O)(=O)c1ccc2c(c1)CCCN2C(C)=O", "activation": "-3.18% (inactive)"}, {"smiles": "Cc1ccnc(N2C(=O)c3ccc([N+](=O)[O-])cc3C2=O)c1", "activation": "-1.22% (inactive)"}]}]}
